Test results: the supplement of paper PMC6555819

Tests used:
Test in all cases: PBM binding z-score (relative to random genomic background probes); higher = stronger binding; sequences stand for … in GC…GCGATTGACAGCGTAGAATGAAGG
[1] = system: FXR:RXRa (NR concentration 270 nM, RXRa partner concentration 90 nM)
Method in brief: (§1)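 Binding z-scores take random background probes as their reference. They come from custom Agilent 4×180K protein-binding microarrays incubated 1 h with ligand-free nuclear receptor dimers, with antibodies against each partner (one per run) detecting binding. Scanned fluorescence was regression-normalized.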

[2] = system: LXRa:RXRa (NR concentration 270 nM, RXRa partner concentration 90 nM)
Method in brief: as §1

[3] = system: LXRa homodimer (NR concentration 270 nM)
Method in brief: as §1

[4] = system: LXRb:RXRa (NR concentration 270 nM, RXRa partner concentration 90 nM)
Method in brief: as §1

[5] = system: LXRb homodimer (NR concentration 270 nM)
Method in brief: as §1

[6] = system: PPARa:RXRa (NR concentration 270 nM, RXRa partner concentration 90 nM)
Method in brief: as §1

[7] = system: PPARg:RXRa (NR concentration 180 nM, RXRa partner concentration 90 nM)
Method in brief: as §1

[8] = system: PPARg:RXRa 270nM:90nM, anti-RXR (NR concentration 270 nM, RXRa partner concentration 90 nM)
Method in brief: as §1

[9] = system: PPARg:RXRa 30nM:10nM, anti-RXR (NR concentration 30 nM, RXRa partner concentration 10 nM)
Method in brief: as §1

[10] = system: PPARg:RXRa 90nM:30nM, anti-RXR (NR concentration 90 nM, RXRa partner concentration 30 nM)
Method in brief: as §1

[11] = system: PPARg:RXRa DBDmut IVT, anti-RXR (DBD mutation: RXRa K156A/R161A, NR concentration 270 nM, RXRa partner concentration 90 nM)
Method in brief: as §1

[12] = system: PPARg:RXRa IVT, anti-PPARg (NR concentration 270 nM, RXRa partner concentration 90 nM)
Method in brief: as §1

[13] = system: PPARg DBDmut:RXRa IVT, anti-PPARg (DBD mutation: PPARg1 K132A/R137A, NR concentration 270 nM, RXRa partner concentration 90 nM)
Method in brief: as §1

[14] = system: PPARg DBDmut IVT, anti-PPARg (DBD mutation: PPARg1 K132A/R137A, NR concentration 270 nM)
Method in brief: as §1

[15] = system: PPARg homodimer (NR concentration 180 nM)
Method in brief: as §1

[16] = system: PXR:RXRa (NR concentration 270 nM, RXRa partner concentration 90 nM)
Method in brief: as §1

[17] = system: PXR homodimer (NR concentration 270 nM)
Method in brief: as §1

[18] = system: RARa:RXR (NR concentration 270 nM, RXRa partner concentration 90 nM)
Method in brief: as §1

[19] = system: RARa homodimer (NR concentration 270 nM)
Method in brief: as §1

[20] = system: RARb:RXRa (NR concentration 270 nM, RXRa partner concentration 90 nM)
Method in brief: as §1

Row | Sequence | PBM binding z-score [1] | PBM binding z-score [2] | PBM binding z-score [3] | PBM binding z-score [4] | PBM binding z-score [5] | PBM binding z-score [6] | PBM binding z-score [7] | PBM binding z-score [8] | PBM binding z-score [9] | PBM binding z-score [10] | PBM binding z-score [11] | PBM binding z-score [12] | PBM binding z-score [13] | PBM binding z-score [14] | PBM binding z-score [15] | PBM binding z-score [16] | PBM binding z-score [17] | PBM binding z-score [18] | PBM binding z-score [19] | PBM binding z-score [20]
1 | TCAGACAGGTGAAGGTAGCTCAGGTACGCAGTCG | 0.513 | 0.567 | -0.0814 | 0.434 | -0.218 | 1.02 | 0.481 | 1.75 | 3.33 | 2.65 | 2.37 | 0.501 | 0.112 | 0.071 | 0.349 | 0.216 | -0.0197 | 0.316 | 0.354 | 1.07
2 | GATACAGGGTCAGCTAGAGGCCAGAGTATGGAAA | 4.81 | 2.75 | -0.32 | 2.6 | -0.659 | 4.53 | 3.81 | 3.35 | 0.742 | 2.06 | 1.03 | 2.29 | 0.139 | 0.0351 | 3.5 | 3.49 | -0.262 | 4.85 | 0.574 | 4.22
3 | TCGAGTAGGTTAGTCGGGGCGTTCAGCCAACATA | -0.0524 | -0.272 | -0.481 | -0.0286 | -1.19 | 0.148 | -0.893 | 0.268 | 0.61 | 0.186 | 1.73 | 0.976 | -0.368 | -0.973 | -0.66 | -0.237 | -0.771 | -0.294 | -0.96 | 0.0731
4 | TCTGCTAGGTCAGTTAGTCAGCTAACGAGCTGCC | 0.761 | 0.452 | -0.662 | 0.131 | -0.11 | 0.983 | -0.0973 | 1.33 | 1.2 | 1.46 | 2.31 | 2.39 | 0.967 | 0.0395 | -0.199 | 0.00438 | -0.871 | 0.377 | -0.653 | 2.89
5 | CCTACTGGGCCATTCAGAGCTCATTGATCATATG | -0.592 | -0.786 | -0.476 | -0.728 | -0.785 | 0.169 | 0.223 | 0.0807 | -0.459 | -0.224 | 4.75 | 3.12 | -0.435 | -0.6 | -0.275 | -0.612 | -0.562 | -0.258 | -0.409 | -0.143
6 | ATCTCTAGGTAACAAGATCAGTGAAAGAGAGGAC | 0.203 | 0.168 | 0.348 | 0.0382 | 0.596 | 0.578 | 1.09 | 0.835 | 0.253 | 0.677 | 3.03 | 2.72 | 1.75 | 1.21 | 0.336 | 0.0521 | -0.0922 | 0.158 | 1.1 | 0.327
7 | TGAGTGAGGTTATAAGATCAGGGAACGTTGCAAA | 1.06 | 1.07 | -0.22 | 0.866 | 0.134 | 2.47 | 0.711 | 1.23 | 0.53 | 0.855 | -0.596 | 0.754 | 0.555 | -0.0846 | 0.652 | 0.754 | 0.0305 | 1.06 | 0.466 | 1.25
8 | TTACCAAGGTAAGCTGAGGTCGTTGATCCAACTC | 0.46 | 2.12 | -0.287 | 0.881 | -0.769 | 1.3 | -0.244 | 0.0724 | -0.421 | -0.31 | -0.0286 | 0.407 | -0.293 | -0.159 | -0.361 | 3.52 | 0.144 | 1.9 | -1.52 | 0.571
9 | TCTTGGAGATCAATAGAGGTTAAGAAAGTGCGCT | 1.28 | 3.82 | 0.422 | 2.09 | -0.451 | 1.94 | -0.159 | 1.27 | 2.09 | 1.59 | 0.87 | 0.273 | 0.0631 | -0.22 | 0.19 | 3.33 | -0.00174 | 1.94 | 0.245 | 0.9
10 | ATCTCCAGGTAAAGATAGTTCAGTGAATGCAAAT | 0.234 | 4.39 | 0.615 | 0.852 | 0.602 | 0.316 | 0.194 | 0.28 | 0.232 | -0.042 | 0.28 | 0.419 | 1.11 | 1.09 | 0.798 | 1.1 | 1.1 | 0.0525 | 1.34 | 0.907
11 | CCGACTGGGGCATAAGATTACCATAAGCCAGCCC | -0.495 | -0.33 | -0.319 | -0.411 | -1.33 | 0.114 | 1.12 | 0.921 | -0.305 | 0.461 | 3.26 | 1.75 | -0.988 | -1.17 | 0.089 | -0.666 | -0.41 | -0.621 | -0.486 | 0.112
12 | GCAGACAGGTGAAGCGCAGGTAACTCAGGGTGGC | -0.663 | -0.276 | -0.718 | -0.713 | -1.29 | -0.0823 | 0.129 | -0.656 | -1.07 | -0.9 | 0.302 | 0.226 | -0.748 | -1.21 | -0.277 | -0.484 | -0.646 | -0.125 | -1.03 | 0.497
13 | CGAACTAGGTCATCCGGGACAGTGAATACATTGA | 4.46 | 2.66 | 0.565 | 2.05 | 0.166 | 5.08 | 8.08 | 6.28 | 3.97 | 5.8 | 8.35 | 8.45 | 3.68 | 1.68 | 1.84 | 1.8 | 0.618 | 2.4 | 0.0887 | 4.09
14 | ATCTCTAGGTAAACTTCAGTGAAAGATCGATAGA | 0.831 | 0.515 | 0.351 | 0.0821 | 1.21 | 0.408 | 0.488 | 0.399 | 0.397 | 0.45 | 2.68 | 2.02 | 1.5 | 1.2 | 0.999 | 0.0812 | 0.42 | 0.344 | 1.42 | 0.268
